# Data published in the supplement of paper PMC12494721.
# Where a name gives a salt, the structure may show the parent alone.
# Assays:
# Conditions in all cases: incubation time: 27 h, anaerobic, 37 °C;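 for the amine columns active = adjusted P below 0.05 in both replicates with a change the same way and a mean fold change under 0.8 or over 1.25; inactive = the rest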
# [1] = tested on: Clostridium sporogenes DSM 1664; experiment: growth (OD595) fold change vs plate DMSO controls (fold change (ratio)); higher = more growth
# In short: (§1)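 The 96-well mGAM cultures had been kept anaerobic for 27 h at 37 °C before being shaken and read at 595 nm. Blank subtraction, compound background correction with 20 µM compound solutions in water, and a calibration factor of 5 turned the readings into OD. Growth is given as the fold change versus the median of plate DMSO controls. Fold changes above 1.5 were set to NA, and the values are means of 2 biological replicates.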
# [2] = tested on: Escherichia coli IAI1; experiment: as above
# In short: as §1
# [3] = tested on: Klebsiella aerogenes DSM 30053; experiment: as above
# In short: as §1
# [4] = tested on: Ruminococcus gnavus DSM 108212; experiment: as above
# In short: as §1
# [5] = tested on: Klebsiella aerogenes DSM 30053; experiment: fold change of Histamine concentration vs plate DMSO controls (fold change (ratio)); higher = more amine produced, active = hit call of the paper (significant change in both replicates, either direction)
# In short: (§2)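 Each value is the fold change relative to DMSO-only wells on the same plate. Four gut bacterial strains were grown anaerobically in mGAM at 37 °C for 27 h in 80 µL wells, starting at OD 0.1 before a 1:1 dilution, with compounds at 20 µM final (sweeteners 50 µM). Whole cultures were extracted with cold acetonitrile/methanol containing 0.1% formic acid, centrifuged, and amines were quantified by LC–triple-quadrupole MS (dynamic MRM) against external calibration curves with within-batch drift correction. Values are means of 2 biological replicates.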
# [6] = tested on: Clostridium sporogenes DSM 1664; experiment: fold change of Tryptamine concentration vs plate DMSO controls (fold change (ratio)); higher = more amine produced, active = hit call of the paper (significant change in both replicates, either direction)
# In short: as §2
# [7] = tested on: Ruminococcus gnavus DSM 108212; experiment: as above
# In short: as §2
# [8] = tested on: Escherichia coli IAI1; experiment: fold change of Putrescine concentration vs plate DMSO controls (fold change (ratio)); higher = more amine produced, active = hit call of the paper (significant change in both replicates, either direction)
# In short: as §2
# [9] = tested on: Klebsiella aerogenes DSM 30053; experiment: as above
# In short: as §2
# [10] = tested on: Escherichia coli IAI1; experiment: fold change of Cadaverine concentration vs plate DMSO controls (fold change (ratio)); higher = more amine produced, active = hit call of the paper (significant change in both replicates, either direction)
# In short: as §2
# [11] = tested on: Klebsiella aerogenes DSM 30053; experiment: as above
# In short: as §2
# [12] = tested on: Ruminococcus gnavus DSM 108212; experiment: fold change of 2-Phenylethylamine concentration vs plate DMSO controls (fold change (ratio)); higher = more amine produced, active = hit call of the paper (significant change in both replicates, either direction)
# In short: as §2
Structure (SMILES),growth [1],growth [2],growth [3],growth [4],fold change of Histamine concentration [5],fold change of Tryptamine concentration [6],fold change of Tryptamine concentration [7],fold change of Putrescine concentration [8],fold change of Putrescine concentration [9],fold change of Cadaverine concentration [10],fold change of Cadaverine concentration [11],fold change of 2-Phenylethylamine concentration [12]
CC[N+](CC)(CC(=O)Nc1c(C)cccc1C)Cc1ccccc1 [Denatonium benzoate] (20 µM),0.911,1.2,1.02,1.02,0.934 (inactive),0.999 (inactive),0.99 (inactive),1 (inactive),0.995 (inactive),0.91 (inactive),1 (inactive),0.945 (inactive)
CC(=O)[C@@]12O[C@](C)(c3ccccc3)O[C@@H]1C[C@H]1[C@@H]3CCC4=CC(=O)CC[C@]4(C)[C@H]3CC[C@@]12C [Algestone acetophenide] (20 µM),1.03,1.22,0.998,1.13,1.03 (inactive),0.919 (inactive),1.08 (inactive),1.3 (inactive),1.01 (inactive),0.955 (inactive),1 (inactive),1.1 (inactive)
O=P(O)(O)C(Cl)(Cl)P(=O)(O)O [Clodronate disodium] (20 µM),0.99,1.03,1.02,1.09,1.02 (inactive),0.973 (inactive),0.999 (inactive),1.02 (inactive),1.02 (inactive),1.03 (inactive),1 (inactive),0.981 (inactive)
Cc1nnc(NS(=O)(=O)c2ccc(N)cc2)s1 [Sulfamethizole] (20 µM),0.987,1.05,1.06,1.12,0.935 (inactive),0.928 (inactive),0.884 (inactive),0.961 (inactive),0.981 (inactive),1.03 (inactive),0.995 (inactive),0.815 (inactive)
CC(=O)Nc1ccc(OCC(O)CNC(C)C)cc1 (stereo not drawn) [Practolol] (20 µM),0.924,1.01,1,1.17,1.03 (inactive),1.05 (inactive),1.04 (inactive),1.04 (inactive),0.993 (inactive),0.999 (inactive),1.01 (inactive),1.02 (inactive)
NS(=O)(=O)c1cc2c(cc1Cl)NC(CC1CCCC1)NS2(=O)=O (stereo not drawn) [Cyclopenthiazide] (20 µM),1.33,1.03,0.98,0.993,1.01 (inactive),1.03 (inactive),1.04 (inactive),1.07 (inactive),1.01 (inactive),0.979 (inactive),0.996 (inactive),1.04 (inactive)
O=C1OC(CN2CCOCC2)CN1/N=C/c1ccc([N+](=O)[O-])o1 (stereo not drawn) [Furaltadone hydrochloride] (20 µM),0.861,1.04,0.945,0.987,0.938 (inactive),0.89 (inactive),0.852 (inactive),0.777 (inactive),0.939 (inactive),1.7 (active),1.01 (inactive),0.929 (inactive)
CC(CN(C)C)C(C)(O)Cc1ccc(Cl)cc1 (stereo not drawn) [Clobutinol hydrochloride] (20 µM),0.926,1.01,1.02,1.26,1.03 (inactive),1.02 (inactive),0.975 (inactive),0.975 (inactive),0.997 (inactive),0.965 (inactive),0.988 (inactive),0.988 (inactive)
CN(C)CCOC(=O)COc1ccc(Cl)cc1 [Meclofenoxate hydrochloride] (20 µM),1.13,1.02,1.01,0.995,1.11 (inactive),0.931 (inactive),0.958 (inactive),1 (inactive),1.01 (inactive),1.02 (inactive),0.979 (inactive),0.895 (inactive)
COc1c(O)cc2c(c1O)[C@@H]1O[C@H](CO)[C@@H](O)[C@H](O)[C@H]1OC2=O [Bergenin] (20 µM),0.966,1.05,1.11,1.05,0.891 (inactive),1.01 (inactive),1.06 (inactive),0.97 (inactive),0.997 (inactive),0.93 (inactive),1.03 (inactive),1.05 (inactive)
Cc1ccc(S(=O)(=O)NCl)cc1 [Chloramine-T hydrate] (20 µM),0.97,0.978,1.11,1.07,0.912 (inactive),0.931 (inactive),0.992 (inactive),1.01 (inactive),1.03 (inactive),1.01 (inactive),1.02 (inactive),0.935 (inactive)
CC1(C)OC(=O)NC1=O [Dimethadione] (20 µM),0.999,0.98,0.949,1.02,0.952 (inactive),1.03 (inactive),0.747 (inactive),1.02 (inactive),1 (inactive),1.01 (inactive),0.992 (inactive),0.853 (inactive)
O=C(N/N=C/c1ccc([N+](=O)[O-])o1)c1ccc(O)cc1 [Nifuroxazide] (20 µM),1.11,1.03,0.907,1.2,1.01 (inactive),0.998 (inactive),0.89 (inactive),0.759 (active),0.954 (inactive),1.58 (active),1.02 (inactive),0.626 (active)
CC(=O)Oc1cc2c(s1)CCN(C(C(=O)C1CC1)c1ccccc1F)C2 (stereo not drawn) [Prasugrel] (20 µM),1.1,1.02,1,0.989,1 (inactive),0.957 (inactive),0.985 (inactive),0.983 (inactive),1.01 (inactive),1.03 (inactive),0.994 (inactive),0.965 (inactive)
CC(C)(CO)[C@@H](O)C(=O)NCCCC(=O)O [Hopantenate calcium] (20 µM),1.07,0.997,0.983,1.05,1.03 (inactive),1.02 (inactive),1.04 (inactive),1.01 (inactive),0.995 (inactive),1.03 (inactive),0.988 (inactive),1.03 (inactive)
NC[C@H]1O[C@H](O[C@H]2[C@H](O)[C@@H](O[C@H]3O[C@H](CO)[C@@H](O)[C@H](N)[C@H]3O)[C@H](N)C[C@@H]2N)[C@H](N)C[C@@H]1O [Tobramycin] (20 µM),1.09,0.95,0.772,0.73,0.65 (active),1.13 (inactive),0.946 (inactive),0.911 (inactive),0.922 (inactive),0.889 (inactive),0.978 (inactive),0.941 (inactive)
O=C(O)CSCC(=O)NC1CCSC1=O (stereo not drawn) [Erdosteine] (20 µM),1.04,1.07,1.03,1.04,0.984 (inactive),0.962 (inactive),1.01 (inactive),0.971 (inactive),1 (inactive),0.993 (inactive),0.993 (inactive),0.988 (inactive)
Cc1cc(C(C)(C)C)cc(C)c1CC1=NCCN1 [Xylometazoline hydrochloride] (20 µM),0.986,1.01,1.01,1.1,0.982 (inactive),1.01 (inactive),1.01 (inactive),0.986 (inactive),0.966 (inactive),0.968 (inactive),1 (inactive),0.998 (inactive)
CCN1CCCC(OC(=O)C(c2ccccc2)c2ccccc2)C1 (stereo not drawn) [Piperidolate hydrochloride] (20 µM),1.1,1.01,0.987,0.893,1.02 (inactive),1.07 (inactive),1.01 (inactive),1.02 (inactive),1 (inactive),1.02 (inactive),0.993 (inactive),1.06 (inactive)
CCn1cc(C(=O)O)c(=O)c2cc(F)c(N3CCNCC3)nc21 [Enoxacin] (20 µM),0.0582,0.0418,0.246,1.01,0.228 (active),0.0679 (active),0.892 (inactive),0.878 (inactive),1.19 (inactive),0.269 (active),0.961 (inactive),0.905 (inactive)
CC(C)[C@H](N)C(=O)OCC(CO)OCn1cnc2c(=O)nc(N)[nH]c21 (stereo partly drawn) [Valganciclovir hydrochloride] (20 µM),1.1,0.991,1.03,0.987,0.998 (inactive),0.983 (inactive),0.964 (inactive),1.01 (inactive),1.01 (inactive),1.01 (inactive),1.01 (inactive),0.926 (inactive)
Cc1ccc(N(CC2=NCCN2)c2cccc(O)c2)cc1 [Phentolamine hydrochloride] (20 µM),1.07,1,0.871,0.765,0.97 (inactive),1.03 (inactive),1 (inactive),1.05 (inactive),0.981 (inactive),0.652 (active),0.993 (inactive),1.01 (inactive)
CN(C)c1ccc2nc3ccc(=[N+](C)C)cc-3sc2c1 [Methylene blue] (20 µM),0.774,0.466,0.42,0.00745,0.942 (inactive),0.998 (inactive),1.02 (inactive),0.965 (inactive),0.928 (inactive),0.941 (inactive),0.989 (inactive),1.09 (inactive)
CCCCc1ncc(/C=C(\Cc2cccs2)C(=O)O)n1Cc1ccc(C(=O)O)cc1 [Eprosartan mesylate] (20 µM),1.06,1.06,1.16,0.916,0.882 (inactive),1.08 (inactive),0.998 (inactive),0.975 (inactive),1 (inactive),0.963 (inactive),1.03 (inactive),1.02 (inactive)
